In PubChem BioAssay (NCI):
About 79,000 compounds went through this panel and 15% of them were active in at least one assay; those are over-represented in the sample as a whole. Calls of active or inactive are those of the source. Cut-off read from the data, not from the text of the source: active = growth inhibition above about 70%; inactive = the rest.

Assays:
[1] = NCI Yeast Anticancer Drug Screen. Data for the wt1 strain (AID 149);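 note: 0% = growth of vehicle-treated wt1 cultures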; settings: S. cerevisiae wt1 strain (SPY 50644) growth inhibition, hits give high values
Summary of the method: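 wt1 yeast, compound-treated; % growth inhibition vs vehicle control.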

[2] = NCI Yeast Anticancer Drug Screen. Data for the rad50EPP+ strain (AID 151);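 note: 0% = growth of vehicle-treated control cultures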; settings: S. cerevisiae rad50 mutant strain, hits give high values
Summary of the method: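 Strain rad50EPP+; compound exposure; % growth inhibition vs vehicle.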

[3] = NCI Yeast Anticancer Drug Screen. Data for the mgt1 strain (AID 153); settings: S. cerevisiae mgt1 mutant growth inhibition, hits give high values
Summary of the method: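 Read-out: yeast growth inhibition vs vehicle control. Strain mgt1, drawn from a panel altered in DNA damage repair or cell cycle control.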

[4] = NCI Yeast Anticancer Drug Screen. Data for the rad50 strain (AID 155);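 note: 0% = growth of vehicle-only cultures of the same strain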; settings: S. cerevisiae rad50 strain growth inhibition, hits give high values
Summary of the method: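 Genetically altered yeast (DNA repair pathway); compound treatment; growth inhibition vs vehicle ctrl.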

[5] = NCI Yeast Anticancer Drug Screen. Data for the mec2-1 strain (AID 157); settings: S. cerevisiae mec2-1 strain, hits give high values
Summary of the method: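 Cells of the genetically defined mec2-1 yeast strain are incubated with test compound. Inhibition of growth is calculated against vehicle-treated controls.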

[6] = NCI Yeast Anticancer Drug Screen. Data for the rad14 strain (AID 159);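 note: 0% = growth of vehicle-treated control cultures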; settings: S. cerevisiae rad14 strain growth inhibition, hits give high values
Summary of the method: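 Test compounds were applied to a repair-deficient yeast strain. Its growth was then compared with that of cultures given vehicle alone, and inhibition was expressed relative to those controls.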

[7] = NCI Yeast Anticancer Drug Screen. Data for the sgs1 mgt1 strain (AID 161);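 note: 0% = growth of cultures given vehicle only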; settings: S. cerevisiae sgs1 mgt1 strain, hits give high values
Summary of the method: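 Inhibition of yeast growth, normalised to vehicle-treated controls, is reported for a strain bearing genetic alterations in DNA damage repair.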

[8] = NCI Yeast Anticancer Drug Screen. Data for the cln2 rad14 strain (AID 165);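 note: 0% = growth equal to vehicle treated cultures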; settings: S. cerevisiae cln2 rad14 strain, hits give high values
Summary of the method: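 The screen exposed genetically defined yeast (cln2 rad14) to test compounds and scored growth inhibition relative to vehicle-treated controls.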

[9] = NCI Yeast Anticancer Drug Screen. Data for the bub3 strain (AID 167); settings: S. cerevisiae bub3 mutant strain, hits give high values
Summary of the method: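 Yeast carrying a defined mutation is treated with each compound, and growth is compared with that of vehicle-exposed cells to give inhibition.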

[10] = NCI Yeast Anticancer Drug Screen. Data for the wt2 strain (AID 169);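 note: 0% = growth of vehicle-treated yeast cultures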; settings: S. cerevisiae wt2 strain growth inhibition, hits give high values
Summary of the method: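 Steps: yeast strain treated with compound; growth recorded; inhibition calculated relative to cultures given vehicle alone.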

[11] = NCI Yeast Anticancer Drug Screen. Data for the mlh1 strain (AID 171);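 note: 0% = growth of vehicle-treated control cultures of the same strain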; settings: S. cerevisiae mlh1 strain growth inhibition, hits give high values
Summary of the method: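 Yeast screen: mutant strain plus compound, growth scored against vehicle control wells.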

[12] = NCI Yeast Anticancer Drug Screen. Data for the sgs1 strain (AID 173);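 note: 0% = growth of vehicle-only control cultures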; settings: S. cerevisiae sgs1 mutant, hits give high values
Summary of the method: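 Inhibition of yeast growth served as the measure. The mutant strain was treated with each compound, and growth was normalised to cultures receiving vehicle alone.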

[13] = NCI Yeast Anticancer Drug Screen. Data for the mlh1 rad18 strain (AID 175); settings: S. cerevisiae mlh1 rad18 strain growth inhibition, hits give high values
Summary of the method: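 Compound-treated yeast growth, normalised to vehicle controls. Strain bears defined DNA repair mutations.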

[14] = NCI Yeast Anticancer Drug Screen. Data for the rad18 strain (AID 177); settings: S. cerevisiae rad18 mutant growth inhibition, hits give high values
Summary of the method: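 Inhibition values reflect reduced yeast growth compared with vehicle-treated controls, using a strain engineered with a DNA damage repair defect.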

[15] = at 5.0 µM (retest, dose inferred, filed as 0.5)
[16] = at 50.0 µM (retest, dose inferred, filed as 5.0)

Measured: growth inhibition

O=C(/C=C/c1cccc2ccccc12)c1ccc(Cl)cc1
inactive: [1]; at 1.2 µM -30% | [1]; at 3.7 µM -19% | [1]; at 11.0 µM -28% | [1]; at 33.0 µM -34% | [1]; at 100.0 µM -45% | [2]; at 1.2 µM -3% | [2]; at 3.7 µM 4% | [2]; at 11.0 µM 9% | [2]; at 33.0 µM 0% | [2]; at 100.0 µM -12% | [3]; at 1.2 µM 13% | [3]; at 3.7 µM 11% | [3]; at 11.0 µM 7% | [3]; at 33.0 µM 8% | [3]; at 100.0 µM -5% | [4]; at 1.2 µM 24% | [4]; at 3.7 µM 27% | [4]; [15] 37% | [4]; at 11.0 µM 24% | [4]; at 33.0 µM 13% | [4]; at 100.0 µM 13% | [5]; at 1.2 µM 11% | [5]; at 3.7 µM 14% | [5]; [15] 67% | [5]; at 11.0 µM -2% | [5]; at 33.0 µM -6% | [5]; at 100.0 µM -12% | [6]; at 1.2 µM -28% | [6]; at 3.7 µM -23% | [6]; at 11.0 µM -30% | [6]; at 33.0 µM -38% | [6]; at 100.0 µM -35% | [7]; [15] -3% | [7]; [16] 42% | [8]; [15] 28% | [8]; [16] -7% | [9]; at 1.2 µM 6% | [9]; at 3.7 µM 11% | [9]; [15] 2% | [9]; at 11.0 µM 9% | [9]; at 33.0 µM 7% | [9]; [16] 17% | [9]; at 100.0 µM -6% | [10]; at 1.2 µM -25% | [10]; at 3.7 µM -19% | [10]; at 11.0 µM -28% | [10]; at 33.0 µM -33% | [10]; at 100.0 µM -33% | [11]; at 1.2 µM -33% | [11]; at 3.7 µM -24% | [11]; at 11.0 µM -34% | [11]; at 33.0 µM -46% | [11]; at 100.0 µM -49% | [12]; at 1.2 µM -21% | [12]; at 3.7 µM -22% | [12]; at 11.0 µM -27% | [12]; at 33.0 µM -34% | [12]; at 100.0 µM -48% | [13]; [15] 35% | [14]; at 1.2 µM 3% | [14]; at 3.7 µM 9% | [14]; at 11.0 µM 5% | [14]; at 33.0 µM 13% | [14]; at 100.0 µM 14%
active: [4]; [16] 98% | [4]; at 50.0 µM 83.5% | [5]; [16] 99% | [5]; at 50.0 µM 74.6% | [13]; [16] 99% | [13]; at 50.0 µM 80.4%
